Results published in PubChem BioAssay (Tox21).
Where “and” joins values, the source holds several entries; their conditions need not be identical. Equal values may be shown once. Inconclusive results are not listed. Calls of active or inactive are those of the source. Calls come from the whole dose curve; as a rule, active = well fitted curve in the direction sought with a large enough effect in the repeat runs; inconclusive = weak or mixed curves; inactive = no such curve, though single readings can be large; an effect the other way counts as inactive or inconclusive.

Columns and labels:
[1] = qHTS RealTime-Glo MT Cell Viability Assay in HEK293 cells - 40 hour (AID 1224874); details: RealTime-Glo luminescence; max response: stronger effect = lower value; note: nearly all actives have a fitted effect of over 50% in size; note: potency is the fitted concentration of half-maximal effect
Outline: (§1)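 600 HEK293 cells per well, dispensed already mixed with RealTime-Glo MT reagents. Compound dosing came 5 h later. The same wells were read for luminescence at 0, 8, 16, 24, 32 and 40 h of exposure at 37 C.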

[2] = A CellTox Green Cytotoxicity Assay to monitor cytotoxicity in HepG2 cells - 16 hour (AID 1224876); note: nearly all actives have a fitted effect of over 45% in size; note: potency is the fitted concentration of half-maximal effect
Outline: (§2)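 First, HepG2 cells (600/well) mixed with reagent were plated; second, after 5 h at 37 C they received compounds via pintool; third, fluorescence was measured at 0 h through 40 h at 8 h intervals.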

[3] = qHTS RealTime-Glo MT Cell Viability Assay in HepG2 cells - 32 hour (AID 1224877); note: nearly all actives have a fitted effect of over 55% in size; note: potency is the fitted concentration of half-maximal effect
Outline: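 qHTS, HepG2, 600 cells/well, RealTime-Glo (NanoLuc + prosubstrate) added with cells; 5 h preincubation; DMSO compound addition; 37 C; luminescence at 0/8/16/24/32/40 h.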

[4] = qHTS RealTime-Glo MT Cell Viability Assay in HEK293 cells - 0 hour (AID 1224880); note: nearly all actives have a fitted effect of over 45% in size; note: potency is the fitted concentration of half-maximal effect
Outline: as §1

[5] = A CellTox Green Cytotoxicity Assay to monitor cytotoxicity in HepG2 cells - 0 hour (AID 1224882); note: nearly all actives have a fitted effect of over 35% in size
Outline: as §2

[6] = A CellTox Green Cytotoxicity Assay to monitor cytotoxicity in HepG2 cells - 24 hour (AID 1224878); note: nearly all actives have a fitted effect of over 45% in size; note: potency is the fitted concentration of half-maximal effect
Outline: as §2

[7] = A CellTox Green Cytotoxicity Assay to monitor cytotoxicity in HepG2 cells - 40 hour (AID 1224879); note: nearly all actives have a fitted effect of over 40% in size; note: potency is the fitted concentration of half-maximal effect
Outline: as §2

[8] = A CellTox Green Cytotoxicity Assay to monitor cytotoxicity in HEK293 cells - 32 hour (AID 1224881); note: nearly all actives have a fitted effect of over 40% in size; note: potency is the fitted concentration of half-maximal effect
Outline: (§3)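 Dead-cell fluorescence measured kinetically: asymmetric cyanine dye, HEK293, 600 cells/well, 5 h settle, 23 nL cpd/DMSO, 37 C, reads 0–40 h every 8 h.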

[9] = A CellTox Green Cytotoxicity Assay to monitor cytotoxicity in HepG2 cells - 32 hour (AID 1224883); note: nearly all actives have a fitted effect of over 50% in size; note: potency is the fitted concentration of half-maximal effect
Outline: as §2

[10] = A CellTox Green Cytotoxicity Assay to monitor cytotoxicity in HEK293 cells - 24 hour (AID 1224875); note: series mostly up to about 77 µM; nearly all actives have a fitted effect of over 45% in size
Outline: as §3
% is set by controls: 0 for no effect and ±100 for the full control effect.

CSc1c(Cl)c(Cl)c(Cl)c(Cl)c1Cl
active: Potency [2] 48.7 µM
inactive: max response [1] -20.6% | Potency [3] | Potency [4] | Potency [5]

CC(C)CCOCCC(C)C
inactive: max response [1] 7.57% | Potency [2] | Potency [6] | Potency [7] | Potency [4] | Potency [8] | Potency [5] | Potency [9]

CCO[Si](CCCSSSSCCC[Si](OCC)(OCC)OCC)(OCC)OCC
inactive: max response [1] -16.8% | Potency [2] | Potency [3] | Potency [6] | Potency [7] | Potency [4] | Potency [9]

CCCCCCCCCC(=O)N(C)C
inactive: max response [1] -15.6% | Potency [2] | Potency [3] | Potency [7] | Potency [4] | Potency [9]

CCCCCCCCCCc1ccccc1
inactive: max response [1] -5.33% | Potency [2] | Potency [3] | Potency [7] | Potency [4] | Potency [8] | Potency [9]

CCC(=O)OCCc1ccccc1
inactive: max response [1] 14% | Potency [2] | Potency [3] | Potency [6] | Potency [7] | Potency [4] | Potency [8] | Potency [5] | Potency [9]

CCc1c(Br)c(Br)c(Br)c(Br)c1Br
inactive: max response [1] 4.82% | Potency [2] | Potency [3] | Potency [7] | Potency [4] | Potency [8] | Potency [5] | Potency [9]

C=C(C)CCCC
inactive: max response [1] 3.81% | Potency [3] | Potency [6] | Potency [7] | Potency [4] | Potency [8] | Potency [5] | Potency [9]

C=CC(=O)OCCOCC(CC)(COCCOC(=O)C=C)COCCOC(=O)C=C
inactive: Potency [4] | Potency [5]
active: Potency [1] 14.4 µM | Potency [3] 28.7 µM | Potency [9] 25.6 µM

CCCCCCOc1ccc(O)cc1
active: Potency [1] 0.0776 µM | Potency [8] 19.5 µM
inactive: Potency [4] | Potency [5]

O=Nc1ccc(NO)cc1
inactive: Potency [10] | Potency [2] | Potency [3] | Potency [6] | Potency [7] | Potency [4] | Potency [8] | Potency [9]

O=C1c2c(O)ccc([N+](=O)[O-])c2C(=O)c2c([N+](=O)[O-])ccc(O)c21
inactive: Potency [6] | Potency [7] | Potency [8] | Potency [5] | Potency [9]
active: Potency [1] 24.3 µM | Potency [4] 43.2 µM

CC(=O)c1ccccc1N
inactive: Potency [10] | Potency [2] | Potency [3] | Potency [6] | Potency [7] | Potency [4] | Potency [8] | Potency [5] | Potency [9]

COc1ccc2sc(C(=O)Nc3nnn[nH]3)c(OC(C)C)c2c1
inactive: Potency [10] | Potency [2] | Potency [3] | Potency [6] | Potency [7] | Potency [4] | Potency [8] | Potency [5] | Potency [9]

Cc1ccc2ccc3cccc4ccc1c2c34
inactive: Potency [10] | Potency [2] | Potency [3] | Potency [6] | Potency [7] | Potency [4] | Potency [8] | Potency [5] | Potency [9]

CN(C)CCOC(c1ccccc1)c1ccccc1 (tested in a mixture with another compound)
inactive: Potency [10] | Potency [2] | Potency [3] | Potency [6] | Potency [7] | Potency [4] | Potency [8] | Potency [5] | Potency [9]

CC1CCCCN1CCCOC(=O)c1ccc(OC2CCCCC2)cc1 (centres undefined)
inactive: Potency [4] | Potency [5]
active: Potency [1] 21.3 µM | Potency [6] 26.8 µM | Potency [7] 26.8 µM | Potency [9] 26.8 µM

CC(C)C(=O)OCc1ccccc1
inactive: max response [1] 18.1% | Potency [3]

Cc1cc(Nc2ccc(O)cc2)ccc1N
inactive: Potency [2] | Potency [6] | Potency [5]
active: Potency [1] 19.4 µM | Potency [8] 43.5 µM

CCC(C)(C)c1cc(O)c(C(C)(C)CC)cc1O
inactive: Potency [4] | Potency [5]
active: Potency [1] 34.7 µM | Potency [7] 49 µM | Potency [9] 49 µM

CCCCCCC(C)OC(=O)COc1nc(F)c(Cl)c(N)c1Cl (centres undefined)
inactive: max response [1] -20.4% | Potency [3] | Potency [4] | Potency [5]

O=C1NCN(c2ccccc2)C12CCN(CCCC(c1ccc(F)cc1)c1ccc(F)cc1)CC2
inactive: Potency [4] | Potency [5]
active: Potency [1] 19 µM | Potency [3] 6.01 µM | Potency [6] 7.56 µM | Potency [7] 6.74 µM | Potency [9] 6.74 µM

CC(C)N=C(N)/N=C(\N)Nc1ccc(Cl)cc1
inactive: Potency [3] | Potency [4] | Potency [8]
active: Potency [1] 26.8 µM | Potency [6] 26.8 µM | Potency [7] 26.8 µM | Potency [9] 26.8 µM

CN(C)CCCN1c2ccccc2Sc2ccc(C(F)(F)F)cc21
inactive: Potency [5]
active: Potency [1] 23.9 µM | Potency [2] 23.9 µM | Potency [7] 23.9 µM | Potency [8] 23.9 µM | Potency [9] 23.9 µM

C(=C/c1ccccc1)/c1ccccc1
inactive: max response [1] -13.3% | Potency [2] | Potency [6] | Potency [7] | Potency [4] | Potency [9]

CCCC(CC)CCCCCCCN (centres undefined)
inactive: Potency [3] | Potency [5]
active: Potency [1] 56.3 µM | Potency [8] 44.7 µM

CC(C)(C)c1cc(/C=C2\SC(=N)NC2=O)cc(C(C)(C)C)c1O
active: Potency [1] 49 µM | Potency [2] 43.6 µM | Potency [7] 43.6 µM | Potency [9] 43.6 µM
inactive: Potency [4] | Potency [5]

Clc1ccc(C(Cn2ccnc2)OCc2c(Cl)cccc2Cl)c(Cl)c1 (centres undefined)
inactive: Potency [3]
active: Potency [1] 16.9 µM

NC(=O)C(=O)N/N=C/c1ccc([N+](=O)[O-])o1
inactive: max response [1] 5.32% | Potency [2] | Potency [6] | Potency [4] | Potency [8] | Potency [5]

C/C=C/C=N/NC(=O)c1ccncc1
inactive: max response [1] 11.4% | Potency [3] | Potency [6] | Potency [7] | Potency [4] | Potency [5] | Potency [9]

CCCN(CCc1cccs1)[C@H]1CCc2c(O)cccc2C1
inactive: Potency [3] | Potency [4] | Potency [5]
active: Potency [1] 21.3 µM | Potency [7] 23.9 µM | Potency [9] 23.9 µM

CC(=O)Nc1ccc(O)cc1
inactive: max response [1] 7.7% and -11.8% and 15.1% | Potency [3] | Potency [6] | Potency [7] | Potency [4] | Potency [5] | Potency [9]
